ALDH1A1 block = blocks purified human ALDH1A1 activity; P00352; Purified ALDH1A1, NADH fluorescence, propionaldehyde substrate; Potency, µM (doses to about 75.3 µM), most hits filed as inhibitors; 220,000 compounds, 7.3% hits; AID 1030
Target sequence (P00352 whole entry, looked up): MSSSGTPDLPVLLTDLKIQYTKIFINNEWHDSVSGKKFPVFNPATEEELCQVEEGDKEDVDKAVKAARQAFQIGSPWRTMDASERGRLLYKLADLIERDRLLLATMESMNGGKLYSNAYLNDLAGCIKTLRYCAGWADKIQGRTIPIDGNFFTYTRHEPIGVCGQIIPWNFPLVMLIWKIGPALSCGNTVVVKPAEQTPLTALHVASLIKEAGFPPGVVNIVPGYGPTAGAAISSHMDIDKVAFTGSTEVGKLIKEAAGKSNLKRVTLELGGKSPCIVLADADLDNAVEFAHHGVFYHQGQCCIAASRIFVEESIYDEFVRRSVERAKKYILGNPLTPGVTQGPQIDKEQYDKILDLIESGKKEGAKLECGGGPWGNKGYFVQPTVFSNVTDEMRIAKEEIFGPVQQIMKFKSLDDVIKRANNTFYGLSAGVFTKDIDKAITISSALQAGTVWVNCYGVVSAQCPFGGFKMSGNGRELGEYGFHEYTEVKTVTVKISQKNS
JMJD2E inh = inhibitors of human JMJD2E histone demethylase | JMJD2E catalytic domain, FDH-coupled NADH fluorescence (FDH is formaldehyde dehydrogenase) | Potency, µM (doses to about 57.1 µM), most hits filed as inhibitors | B2RXH2 | 230,000 compounds, 1.6% hits; note: nearly all actives have a fitted effect of over 50% in size
HPGD block = blocks human HPGD enzyme activity. Potency, µM, usual class: inhibitors. AID 894. purified HPGD, NADH fluorescence kinetic, PGE2 substrate. 150,000 compounds, 4.3% hits
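20 nM HPGD preincubated 15 min at room temperature with compound in 50 mM Tris-HCl pH 8, 0.01% Tween 20. Started with 1 mM NAD+ and 30 uM prostaglandin E2; NADH fluorescence (360/450 nm) read 5 times over 30-s intervals, last minus first.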
PNC inhibitor = blocks assembly of the perinucleolar compartment | PC3M PTB-GFP, PNC prevalence imaging, 16 h; hits give low values | activity change (PNC), negative = inhibition, % at 10 µM | 140,000 compounds, 3.1% hits | AID 2417;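 active = readout at or below -70, meaning at least 70% loss of cells showing the perinucleolar compartment, a nuclear body marking cancer cells; inconclusive = readout between -30 and a set limit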
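PC3M cells stably expressing PTB-GFP, 750–1000 cells/well, treated 16 h at 37 °C with compound (23 nl of library stock), in duplicate. After paraformaldehyde fixation and Hoechst stain, imaged at 20x; PNC prevalence scored by image analysis.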
Hits are given with their value; n = inactive; u = inconclusive; x = no result given; [ ] = dose if it differs, or a comment. Rows were chosen to be rich in hits. Some 11% of all compounds tested hit in one or more screens of this group. Unless noted, calls come from the whole dose curve; as a rule, active = well fitted inhibition curve with a large enough effect (not every such curve was filed as active); inconclusive = small, poorly fitted or top-dose-only effect, or another doubt; inactive = no such curve, though single readings can be large or run the other way.

SMILES	ALDH1A1 block	JMJD2E inh	HPGD block	PNC inhibitor
Cc1cc(C(F)(F)F)nn1CC(=O)Nc1ccc(Br)c2cccnc12	n	n	n	-100.0
Cc1ccc(N2CC(C(=O)Nc3ccc(C)c(S(=O)(=O)N(C)C)c3)CC2=O)cc1 (stereo unspecified)	n	n	x	x
CCn1nnnc1SCC(=O)Nc1ccc2c(c1)OCO2	n	n	n	n
C=C(C(C)=O)C(O)c1ccco1 (stereo unspecified)	u	u	n	x
CCc1cccc(CC)c1NC(=O)COC(=O)c1cccc(-c2ccc(OC(C)=O)cc2)c1	n	n	n	n
COc1ccc(NC(=O)c2ccc(CNc3c(NC4CCCCC4)c(=O)c3=O)cc2)cc1OC	n	n	18µM	n
COc1ccccc1CNC(=O)C(CC(C)C)NC(=O)C1CCC(C)CC1 (stereo unspecified)	n	n	n	-102
Cc1nn(-c2ccccc2)c(Cl)c1/C=N/NC(=O)CNC(=O)c1ccccc1Cl	7.1µM	n	n	n
O=C(N/N=C/c1cc(Cl)ccc1O)c1ccncc1	x	13µM	x	x
O=C(CN1CCN(Cc2ccccc2)CC1)N1CCCc2c1c(=O)oc1ccc(O)cc21	n	n	n	n
C/C(CC(=O)Nc1ccccn1)=N\NC(=O)c1ccccc1	n	n	n	n
CC[n+]1ccccc1/C=C/Nc1ccccc1	n	17.8µM	x	x
NC(=O)c1c(N)sc2c1CCCC2	13µM	u	32µM	n
COc1ccc(O)c(-c2cc(-c3ccccc3[N+](=O)[O-])[nH]n2)c1	n	n	22µM	n
C=C1CCN(CC(=O)OC)S(=O)(=O)c2ccccc21	x	n	x	x
COc1cccc(CS(=O)(=O)c2ccccc2)c1	n	n	n	x
N=C(N)SCc1ccc(Cl)cc1Cl (tested in a mixture with another compound)	n[13.5 µM]	x	u	x
CCN(CC)c1ccc(C=Nc2ccc(C)cc2C)c(O)c1	20µM	n	x	x
CCN(CC)c1ccc(/C=N/NC(=O)CCC(=O)NCc2ccccc2)c(O)c1	n	25µM	n	n
CCC(=O)Nc1ccc2c(c1)C(=O)N(C)C2=O	u	u	u	n
O=C(COc1ccccc1[N+](=O)[O-])N(Cc1ccccc1)c1ccccn1	n	u	x	x
Cc1ccc(Cn2nnc3c(=O)[nH]c(C(=O)NCc4ccco4)nc32)cc1	n	n	n	n
CCc1nnc(NC(=O)c2ccc(S(=O)(=O)N(CC)Cc3ccccc3)cc2)o1	18µM	n	x	n
COc1ccc(C(=O)CSc2nnc(CC(=O)Nc3ccccc3OC)n2C)cc1	n	n	x	x
CCCCCCCC1=Cc2ccccc2C(C(C(C)=O)C(=O)OC)N1C(=O)OC (stereo unspecified)	n[13.5 µM]	n[11.4 µM]	n	x
SMILES	ALDH1A1 block	JMJD2E inh	HPGD block	PNC inhibitor
O=C(c1cccs1)[C@@H]1[C@@H]2C(=O)N(Cc3ccc4c(c3)OCO4)C(=O)[C@@H]2C2c3ccccc3C=CN21 (stereo partly specified)	14µM	n	u	n
COC(=O)[C@@H]1C[C@@]2(O)[C@@H](O)[C@@H](O)[C@@H](O)C[C@H]2N1Cc1cc(OC)cc(OC)c1	u	u	n	x
O=[N+]([O-])c1ccccc1-c1ccc(C(=S)N2CCCCC2)o1	22µM	n	x	x
NC(=O)CSc1nnc(-c2ccc(S(=O)(=O)N3CCCCC3)cc2)n1-c1ccccc1	16µM	u	n	u
N#CC(C#N)=NNc1ccc(S(=O)(=O)N2CCCCC2)cc1	u	n	32µM	u
O=C(Oc1cncc(Cl)c1)c1ccco1	n	n	n	-81
Cc1noc(C)c1-c1nnc(-c2ccc(OC(F)(F)F)cc2)o1	n	n	x	x
CN(C)S(=O)(=O)c1cccc(C(=O)Nc2ccccc2[N+](=O)[O-])c1	u	n	39.8µM	n
O=C(CCCn1c(SCc2cccc(F)c2)nc2ccccc2c1=O)NCC1CCCO1 (stereo unspecified)	15.8µM	n	x	x
COc1cccc(/C=N/NC(=O)c2ccoc2C)c1O	x	14µM	x	x
CCN(CC)CCC(C)OC(=O)c1ccc(O)cc1O (stereo unspecified)	n	n	x	x
CC1CCCCN1CCCNC(=O)c1ccc(Cc2nc3ccccc3[nH]2)cc1 (stereo unspecified)	n	x	n	x
CC(C)(C)OC(=O)N1CCC[C@H]1C(=O)N/N=C/c1cccc2nccnc12	n	u	x	x
O=C(CSc1ccc(Cl)cc1)N1CCN(c2ccc([N+](=O)[O-])cc2Cl)CC1	20µM	n	n	n
COCc1cc(=O)[nH]c(Nc2nc(C)c3ccccc3n2)n1	20µM	n	n	n
O=C(CCl)Nc1nc(-c2ccco2)c(-c2ccco2)s1	0.4µM	u	u	n
CCS(=O)(=O)N1Cc2ccccc2CC1C(=O)Nc1nc2c(C)cccc2s1 (stereo unspecified)	n	25µM	n	n
Cc1ccccc1-c1nc2sc3c(c2c(=O)o1)CCC3	n	n	16µM	n
CC(=O)Sc1nc(-c2ccccc2)[nH]c1S(=O)(=O)c1ccc(C)cc1	n	10µM	x	x
O=C(C1Cc2ccccc2CN1C(=O)c1ccccc1)N1CCN(c2ccccc2)CC1 (stereo unspecified)	x	n	x	x
O=C(NCc1cccc(C(F)(F)F)c1)c1cccc(S(=O)(=O)NCc2ccccc2)c1	n	n	n	n
COC(=O)c1sccc1NC(=O)CSc1cc(Cl)ccc1Cl	u	n	n	u
Cc1ccc(N2C(=N)/C(=C3/Nc4ccccc4S3)C(c3ccccc3)C2=O)cc1 (stereo unspecified)	9.5µM	n	x	u
C/C(NC(=O)c1ccccc1)=C1/C(=O)CC2C1C2(C)C (stereo unspecified)	u	n	u	n
CC1CN(c2c(F)c(N)c3c(=O)c(C(=O)O)cn(C4CC4)c3c2F)CC(C)N1 (stereo unspecified)	n	x	n	x
SMILES	ALDH1A1 block	JMJD2E inh	HPGD block	PNC inhibitor
Nc1ccc(S(=O)(=O)NCc2nccs2)cc1	n[13.5 µM]	x	n	x
O=c1[nH]ncc(N2CCN(Cc3ccccc3)CC2)c1Cl	u	n	x	x
COCCCn1c(SCc2cc(=O)[nH]c3ccccc23)nnc1-c1ccco1	u	n	n	n
NS(=O)(=O)c1ccc(CCNC(=O)C2CCC(CNS(=O)(=O)c3ccc(Br)s3)CC2)cc1 (stereo unspecified)	u	n	x	x
O=C(N/N=C\c1ccccc1O)c1ccccc1O	n	5µM	u	x
COc1ccc(O[C@H]2C=C[C@@H](c3ccccc3)O[C@@H]2COC(=O)CC/C(C)=N/O[C@@H](C)CN2CCCCc3nc(C)c(C)cc32)cc1	n	u	n	-83
CCOC(=O)c1sc(NC(=O)CSc2nc3ccccc3s2)c(C(=O)OCC)c1C	n	n	n	n
Clc1ccc(Nc2nc(C3CC3)cs2)cc1	u	n	u	n
C=CCNC(=O)CN1C(=O)C2C3c4ccccc4C(c4ccccc43)C2C1=O (stereo unspecified)	n	n	x	x
COC(=O)c1c(NC(=O)C2SC(=NC3CCCCC3)C(C(N)=O)=C2N)sc2c1CCCC2 (stereo unspecified)	n	u	n	u
